The source of these data is PubChem BioAssay (NCATS).

Several values for one entry are separate records, joined by “and”; a condition that tells them apart may be missing. Equal entries are not always repeated. Results filed as inconclusive are left out. Values without a mark were called inactive. Calls come from the whole dose curve; as a rule, active = well fitted cell-killing curve with a large enough effect in the repeat runs; inconclusive = weak or mixed curves; inactive = flat fitted curve, though single readings scatter.
% is set by controls: 0 for no effect and ±100 for the full control effect.

This experiment in a line: qHTS assay for small molecule agonists of the antioxidant response element (ARE) signaling pathway measured by Nrf2-dependant transcriptional activity - cell viability counter screen (AID 720653). The note with it: ARE-bla HepG2 viability, CellTiter-Glo ATP luminescence, 16 h; active compounds read low. The text has this:
National Center for Advancing Translational Sciences [NCATS] NIH Chemical Genomics Center [NCGC] U.S. Environmental Protection Agency [EPA] National Institutes of Environmental Health Sciences [NIEHS] National Toxicology Program [NTP] Assay Overview: Oxidative stress has been implicated in the pathogenesis of a variety of diseases ranging from cancer to neurodegeneration. The antioxidant response element (ARE) signaling pathway plays an important role in the amelioration of oxidative stress. The CellSensor ARE-bla HepG2 cell line (Invitrogen) can be used for analyzing the Nrf2/antioxidant response signaling pathway. Nrf2 (NF-E2-related factor 2) and Nrf1 are transcription factors that bind to AREs and activate these genes. The CellSensor ARE-bla HepG2 cell line contains a beta-lactamase reporter gene under control of the Antioxidant Response Element (ARE) stably integrated into HepG2 cells. The activation of the report gene under culture conditions can be detected by fluorescence intensity. The cytotoxicity of the compounds against the ARE-bla HepG2 cell line was quantified by measuring the intracellular ATP content.
Assay Protocol Summary: ARE-bla HepG2 cells were dispensed at 2,000 cells/5 ul/well in 1536-well black wall/clear bottom plates using a Multidrop Combi (ThermoFisher Scientific, Waltham, MA) dispenser. After the assay plates were incubated at 37C/5% CO2 for 5 hrs, 23 nL of compounds dissolved in DMSO, positive controls or DMSO only was transferred to the assay plate by a pintool work station (Kalypsys, San Diego, CA). The plates were incubated at 37C/5% CO2 for 16 hrs. After 1 uL of LiveBLAzer B/G FRET substrate was added using a Flying Reagent Dispenser (FRD) (Aurora Discovery, San Diego, CA), the assay plates were incubated at room temperature for 2 hrs. The fluorescence intensity was measured by an Envision (PerkinElmer, Shelton, CT) plate reader. Cell viability using CellTiter Glo viability assay (Promega, Madison, WI) was also measured by adding 4 ul/well of CellTiter-Glo reagent into the same assay plate using a FRD. After 30 min incubation at room temperature, the luminescence intensity in the plates was measured using a ViewLux (PerkinElmer) plate reader.
On the technique in general: qHTS replaces the single test concentration by a dilution series.
On to `O=[N+]([O-])c1ccc2nc[nH]c2c1`, for which the max response was -5.47%.

Consider `ClCCl`, for which the max response was 8.53%. The result for `O=C1NC(=O)c2cc([N+](=O)[O-])ccc21` reads -3.07%; that for `CCOc1cc(OCC)c(C(C)=O)cc1OCC`, 3.21%. Then `CCCCCCCCC/C=C/CC1CC(=O)OC1=O` (stereo not given), with -4.85%; and `CC(=O)CCc1ccccc1`, with 0.255%. In the case of `Cc1ccccc1C=O`, the max response was -9.4%. Then `Cc1cccc(C)c1[N+](=O)[O-]`, with -4.95% and -2.18%; and `CC(N)CN` (stereo not given), with 0.44%. Turning to `Clc1ccccn1`, the max response was -1.74%.

On to `CCOC(=O)OCC`, for which the max response is 2.96%. Then `Cc1ccc2oc(=O)ccc2c1`, with -9.69% and -6.43%; and `CC(C)(C)OC=O`, with 9.86%.

As for `CC=C(Cl)Cl`, the max response is -6.27%. With `NC(=O)/N=N/C(N)=O`, the max response is 19.2%. Then `CCCCCCCCC`, with 3.15%; and `Nc1cccc2c(=O)[nH][nH]c(=O)c12`, with 4.98%; and `CC(C)(O)C(=O)O`, with 1.81%. Turning to `CC(C)C=O`, the max response was -2.28%. The result for `Cc1ccc(C)c(N)c1` reads 0.0142%. For the compound `CC(C)=CCC/C(C)=C/C=O`, the max response is -2.99% and -11.3%. The result for `NC(N)=S` reads -0.0983%; that for `C=CC(=O)NC(C)C`, -7.91%. The result for `CC(C)=CCl` reads 14.9%.

For `ClC/C=C/CCl`, the max response was -6.38%. Then `CCCCC/C=C/C=C/C=O`, with -0.854% and -5.85%; and `CC(C)(C)OCC1CO1` (stereo not given), with 11%; and `Cc1ccccc1C(N)=O`, with -2.23%.

As for `CCC=O`, the max response is -3.76%. The result for `CC(=C/C=C/C(C)=C/C=C/C=C(C)/C=C/C=C(C)/C=C/C(=O)O)/C=C/C(=O)O` reads -9.67%; that for `CCOc1cccc(N)c1`, -7.78%; that for `C=CCCCC`, -4.9%. For `Cc1cc([N+](=O)[O-])ccc1N`, the max response was -20.9%.

Turning to `Cc1ccc(N(C)C)cc1`, the max response was -14.6%. Then `N#CCc1ccccc1[N+](=O)[O-]`, with 3.79%. For the compound `C=CCCC`, the max response was 3.55%. Regarding `CCOc1ccccc1N`, the max response is 12.7%. The result for `CC1(N)CCC(C(C)(C)N)CC1` (stereo not given) reads 1.22%; that for `O=C(O)CCSSCCC(=O)O`, 0.366%. The result for `CCC(O)C(C)(C)C` (stereo not given) reads -4.91%.
